Measurements reported in PubChem BioAssay (NCATS).
Inconclusive results are not listed. The source made the active and inactive calls. Unless noted, calls come from the whole dose curve; as a rule, active = well fitted curve in the direction sought with a large enough effect; inconclusive = small, poorly fitted or top-dose-only effect, or another doubt; inactive = no such curve, though single readings can be large; an effect the other way counts as inactive or inconclusive.

Columns and labels:
[1] = target: Nuclear receptor subfamily 1 group I member 2 (Homo sapiens) (UniProt O75469); test: Dual reporter qHTS for agonist of Pregnane X Receptor (hPXR) against the NCATS DSHEA and TCM libraries: Luminescence readout (AID 1920059); note: 0% is about no effect
Summary of the method: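 hPXR-Luc HepG2 cells, 2000/well in 5% charcoal-stripped FBS medium, attached 5 h, then exposed 24 h at 37C to compounds. Viability by CellTiter-Fluor, then luciferase luminescence with ONE-Glo.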

[2] = target: Nuclear receptor subfamily 1 group I member 2 (Homo sapiens) (UniProt O75469); test: Dual reporter qHTS for antagonist of Pregnane X Receptor (hPXR) against the NCATS DSHEA and TCM libraries: Luminescence Readout (AID 1920060);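 note: HepG2 cells carrying hPXR luciferase reporter stimulated with rifampicin at 2 µM; 0% is about no effect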
Summary of the method: (§1)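 In antagonist mode, 2 uM rifampicin was added to hPXR-Luc HepG2 cells alongside test substances, incubated 24 h at 37 C; luminescence gave reporter activity, and CellTiter-Fluor fluorescence (405/540 nm) gave viability.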

[3] = Dual reporter qHTS for antagonist of Pregnane X Receptor (hPXR) against the NCATS DSHEA and TCM libraries: Fluorescence Readout (AID 1920061); note: 0% is about no effect
Summary of the method: as §1

[4] = qHTS drug screen for cell cycle checkpoint inhibitors in PARPi-resistant BRCA-mutant ovarian cancer cell lines. (AID 1963452; calls by dose curve); settings: PEO1/OlaR viability, CellTiter-Glo luminescence, 96 h, stronger effect = lower value
Summary of the method: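 PEO1, PEO4 and PEO1/OlaR ovarian cancer cells, 600 per well, exposed 96 h at 37C to a dilution series. Viability read by CellTiter-Glo luminescence, normalized to DMSO and empty wells; activity summarized as Z-AUC.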

[5] = qHTS profiling for inhibitors of Plasmodium falciparum proliferation (AID 504749); note: nearly all actives have a fitted effect of over 60% in size; note: potency is the fitted concentration of half-maximal effect; settings: P. falciparum in erythrocytes, SYBR Green DNA, 72 h; series mostly up to 28.7 µM
Summary of the method: (§2)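 SYBR Green fluorescence (ex 485 nm, em 535 nm) reports parasite DNA after 72 h compound exposure of infected red cells at 0.3% parasitemia, 2.5% hematocrit; signal normalized to 0.29 uM artemisinin and vehicle wells.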

[6] = system: 3D7; test: as above; settings: P. falciparum in erythrocytes, SYBR Green DNA, 72 h; series mostly up to 28.7 µM
Summary of the method: as §2

[7] = system: AA1029; test: as above; settings: P. falciparum in erythrocytes, SYBR Green DNA, 72 h; series mostly up to 28.7 µM
Summary of the method: as §2

[8] = system: AS120; test: as above; settings: P. falciparum in erythrocytes, SYBR Green DNA, 72 h; series mostly up to 28.7 µM
Summary of the method: as §2

[9] = system: ATS189; test: as above; settings: P. falciparum in erythrocytes, SYBR Green DNA, 72 h; series mostly up to 28.7 µM
Summary of the method: as §2

[10] = system: ATS95; test: as above; settings: P. falciparum in erythrocytes, SYBR Green DNA, 72 h; series mostly up to 28.7 µM
Summary of the method: as §2

[11] = system: C2A; test: as above; settings: P. falciparum in erythrocytes, SYBR Green DNA, 72 h; series mostly up to 28.7 µM
Summary of the method: as §2

[12] = system: CP185; test: as above; settings: P. falciparum in erythrocytes, SYBR Green DNA, 72 h; series mostly up to 28.7 µM
Summary of the method: as §2

[13] = system: CP191; test: as above; settings: P. falciparum in erythrocytes, SYBR Green DNA, 72 h; series mostly up to 28.7 µM
Summary of the method: as §2

[14] = system: CP192; test: as above; settings: P. falciparum in erythrocytes, SYBR Green DNA, 72 h; series mostly up to 28.7 µM
Summary of the method: as §2

[15] = system: CP194; test: as above; settings: P. falciparum in erythrocytes, SYBR Green DNA, 72 h; series mostly up to 28.7 µM
Summary of the method: as §2

[16] = system: CP201; test: as above; settings: P. falciparum in erythrocytes, SYBR Green DNA, 72 h; series mostly up to 28.7 µM
Summary of the method: as §2

[17] = system: CP203; test: as above; settings: P. falciparum in erythrocytes, SYBR Green DNA, 72 h; series mostly up to 28.7 µM
Summary of the method: as §2

[18] = system: CP211; test: as above; settings: P. falciparum in erythrocytes, SYBR Green DNA, 72 h; series mostly up to 28.7 µM
Summary of the method: as §2

[19] = system: CP215; test: as above; settings: P. falciparum in erythrocytes, SYBR Green DNA, 72 h; series mostly up to 28.7 µM
Summary of the method: as §2

[20] = system: 7G8; test: as above; settings: P. falciparum in erythrocytes, SYBR Green DNA, 72 h; series mostly up to 28.7 µM
Summary of the method: as §2

[21] = measured here: PEO1 parental Z-AUC

Nuclear receptor subfamily 1 group I member 2 (Homo sapiens), sequence (O75469 whole entry, looked up): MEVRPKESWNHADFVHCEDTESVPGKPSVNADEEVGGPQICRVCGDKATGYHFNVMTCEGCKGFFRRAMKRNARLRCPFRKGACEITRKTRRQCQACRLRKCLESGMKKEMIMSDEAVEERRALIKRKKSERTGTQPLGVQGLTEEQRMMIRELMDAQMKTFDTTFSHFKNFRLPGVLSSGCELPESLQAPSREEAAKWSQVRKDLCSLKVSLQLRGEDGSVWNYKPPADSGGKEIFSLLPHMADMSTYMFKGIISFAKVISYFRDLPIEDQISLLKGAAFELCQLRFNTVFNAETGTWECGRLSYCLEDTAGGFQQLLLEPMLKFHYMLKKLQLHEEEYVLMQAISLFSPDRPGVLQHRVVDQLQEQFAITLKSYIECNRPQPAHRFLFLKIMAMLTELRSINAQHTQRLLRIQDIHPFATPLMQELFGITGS

C=C1C[C@@]23CC[C@H]4[C@@](C)(CCC[C@@]4(C)C(=O)OC4OC(CO)C(O)C(O)C4O)[C@@H]2CC[C@]1(OC1OC(CO)C(O)C(O)C1OC1OC(CO)C(O)C(O)C1O)C3 (some centres not stated)
inactive: outcome [1] | outcome [2] | outcome [3]

CC1=C(/C=C/C(C)=C/C=C/C(C)=C\C(=O)O)C(C)(C)CCC1
0.115: Z-AUC [4, 21]
0.0344: Z-AUC ([4]; measured here: PEO4 Z-AUC)
inactive: Z-AUC [4] -0.242

O=C(O)/C=C/c1ccc(O)c(O)c1
inactive: outcome [2] | outcome [3]

CCCc1c(OCCCOc2ccc(OCC(=O)O)cc2)ccc(C(C)=O)c1O
inactive: Z-AUC [4] 1.58
1.18: Z-AUC ([4]; measured here: PEO4 Z-AUC)
1.27: Z-AUC [4, 21]

CCCCCCCCCCCCCCC[C@H](O)[C@H](N)CO
inactive: outcome [5] | Potency [6] | outcome [7] | outcome [8] | Potency [9] | outcome [10] | outcome [11] | outcome [12] | Potency [13] | Potency [14] | outcome [15] | outcome [16] | Potency [17] | outcome [18] | outcome [19]

c1ccc(C2CN3CCSC3=N2)cc1 (configuration not stated)
active: Potency [6] 11.2 µM | Potency [20] 0.794 µM | Potency [9] 5.01 µM | Potency [13] 7.94 µM | Potency [14] 19 µM | Potency [17] 16.9 µM
inactive: outcome [16]

CN(C)S(=O)(=O)c1ccc2c(c1)/C(=C/c1cc3c([nH]1)CCCC3)C(=O)N2
inactive: Z-AUC [4] 1.05
0.668: Z-AUC [4, 21]
0.277: Z-AUC ([4]; measured here: PEO4 Z-AUC)

COc1cc(/C=C(\C#N)C(=O)Nc2nnc(C(F)(F)F)s2)ccc1OCc1ccc(C(F)(F)F)cc1C(F)(F)F
0.578: Z-AUC ([4]; measured here: PEO4 Z-AUC)
inactive: Z-AUC [4] 0.582
0.483: Z-AUC [4, 21]

CC(C)NC[C@H](O)COc1ccc(CC(N)=O)cc1
inactive: outcome [5] | Potency [6] | Potency [20] | outcome [7] | outcome [8] | Potency [9] | outcome [10] | outcome [11] | outcome [12] | Potency [13] | Potency [14] | outcome [15] | outcome [16] | Potency [17] | outcome [18] | outcome [19]

CCCCCCCCCCCCCCCCCCOC[C@H](COP(=O)([O-])OCC[N+](C)(C)C)OC
inactive: outcome [5] | Potency [6] | Potency [20] | outcome [7] | outcome [8] | Potency [9] | outcome [10] | outcome [11] | outcome [12] | Potency [13] | Potency [14] | outcome [15] | outcome [16] | Potency [17] | outcome [18] | outcome [19]

CC(O)C(O)[C@H]1CNc2nc(N)[nH]c(=O)c2N1 (some centres not stated)
inactive: outcome [5] | Potency [6] | outcome [7] | outcome [8] | Potency [9] | outcome [10] | outcome [11] | outcome [12] | Potency [13] | Potency [14] | outcome [15] | outcome [16] | Potency [17] | outcome [18] | outcome [19]

O=C1Nc2ccc(I)cc2/C1=C/c1cc(Br)c(O)c(Br)c1
inactive: Z-AUC [4] 1.3
0.686: Z-AUC ([4]; measured here: PEO4 Z-AUC)
0.638: Z-AUC [4, 21]

CN1C2CCC1CC(OC(c1ccccc1)c1ccccc1)C2 (configuration not stated)
active: Potency [20] 4.47 µM
inactive: outcome [5] | Potency [6] | outcome [8] | outcome [11] | Potency [14] | Potency [17] | outcome [18]
